This note sets out measurements from PubChem BioAssay (NCI).

Test systems include HCT-15 colon; HT29 colon; SNB-75 CNS; SNB-19 CNS; U251 CNS; PC-3 prostate; SK-MEL-5 melanoma; UACC-62 melanoma; LOX IMVI melanoma; SK-MEL-28 melanoma; SK-MEL-2 melanoma; EKVX NSCLC; SN12C renal; UO-31 renal; TK-10 renal; ACHN renal; CAKI-1 renal; A498 renal; CCRF-CEM leukemia; MOLT-4 leukemia.
Holding throughout (assay): NCI-60 one-dose screen, 48 h (100 = growth as untreated, 0 = no growth, -100 = all killed)
What all share (conditions): 10 µM unless noted

This is part of a sample that, as a whole, favours compounds with a hit. Of some 83,000 tested, about 20% had one in any assay.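 Single-dose data. Exposure time 48 hours. Values below 10 considered active.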 Unmarked numbers belong to inactive results. Activity calls are given as the source filed them.

As to `O=C(/C=C/c1cccs1)Nc1ncc(Cc2ccccc2F)s1`, the growth in the assay with HCT-15 colon is 27.1%; in the assay on HT29 colon, 8.61% (active); in the assay with SNB-75 CNS, -7.95% (active); in the assay with SNB-19 CNS it was 28.9%; with U251 CNS it was 17%; in the assay with PC-3 prostate it was 29.6%. Besides, the growth in the assay on SK-MEL-5 melanoma is 6.05% (active); in the assay on UACC-62 melanoma, 16.8%; with LOX IMVI melanoma, 20.4%; in the assay on SK-MEL-28 melanoma it was 54.4%; with SK-MEL-2 melanoma, 46.5%; in the assay on EKVX NSCLC, 26.1%. Further, the growth in the assay with SN12C renal was 41.3%; in the assay with UO-31 renal, 36.2%; in the assay with TK-10 renal, 49.6%; with ACHN renal it was 31.5%; with CAKI-1 renal it was 23%; in the assay with A498 renal it was 4.45% (active). Also, the growth is 14.4% with CCRF-CEM leukemia and 26% in the assay with MOLT-4 leukemia.

As to `C1CN(SSN2CCOCC2)CCO1`, the growth in the assay with HCT-15 colon was 19.2% [100 µM]; in the assay with HT29 colon it was -50.6% [100 µM] (active); with SNB-75 CNS, 48.3% [100 µM]; in the assay with SNB-19 CNS it was 67% [100 µM]; in the assay on U251 CNS, -28% [100 µM] (active); in the assay on PC-3 prostate it was 31.2% [100 µM]. Moreover, the growth in the assay on SK-MEL-5 melanoma is 25.7% [100 µM]; in the assay with UACC-62 melanoma, 19.8% [100 µM]; with LOX IMVI melanoma, -41% [100 µM] (active); in the assay on SK-MEL-28 melanoma, -43.3% [100 µM] (active); in the assay with SK-MEL-2 melanoma, 63.1% [100 µM]; in the assay on EKVX NSCLC it was 13.1% [100 µM]. Moreover, the growth in the assay on SN12C renal was -74.7% [100 µM] (active); with UO-31 renal, -37.5% [100 µM] (active); in the assay on TK-10 renal it was -72.8% [100 µM] (active); with ACHN renal, -70.1% [100 µM] (active); in the assay with CAKI-1 renal, -48.4% [100 µM] (active); with A498 renal it was 75.8% [100 µM]. Also, the growth in the assay with CCRF-CEM leukemia is 11.8% [100 µM]; in the assay with MOLT-4 leukemia it was 50.4% [100 µM].

For `O=c1scc(-c2ccc(C(F)(F)F)cc2)s1`, the growth was 93.4% in the assay with HCT-15 colon; 89.4% with HT29 colon; 63.5% in the assay on SNB-75 CNS; 91.8% with SNB-19 CNS; 95.2% in the assay with U251 CNS; 87.8% with PC-3 prostate. Moreover, the growth with SK-MEL-5 melanoma is 97%; in the assay on UACC-62 melanoma, 84.1%; with LOX IMVI melanoma, 103%; in the assay with SK-MEL-28 melanoma, 102%; in the assay on SK-MEL-2 melanoma it was 77.8%; with EKVX NSCLC it was 78.8%. The growth in the assay on SN12C renal is 96.7%; in the assay on UO-31 renal, 89.4%; in the assay on TK-10 renal it was 82.8%; with ACHN renal, 99.8%; with CAKI-1 renal, 73%; in the assay on A498 renal, 77.5%. Besides, the growth with CCRF-CEM leukemia was 88.5%; in the assay on MOLT-4 leukemia, 94.5%.

With `O=C(Nc1nc(-c2ccc(Cl)cc2)nc2c1sc(=S)n2-c1ccccc1)C(F)(F)F`, the growth is 54.9% in the assay on HCT-15 colon; 17.5% in the assay with HT29 colon; -44.1% (active) in the assay on SNB-75 CNS; 61.5% in the assay on SNB-19 CNS; 8.47% (active) in the assay with U251 CNS; 38.6% in the assay on PC-3 prostate. The growth in the assay with SK-MEL-5 melanoma is 64.9%; in the assay on UACC-62 melanoma, 21.1%; with LOX IMVI melanoma it was -20.4% (active); with SK-MEL-28 melanoma it was 78.9%; with SK-MEL-2 melanoma it was 43.3%; in the assay on EKVX NSCLC it was 55%. Further, the growth with SN12C renal was 57%; in the assay with UO-31 renal it was -41.9% (active); in the assay with TK-10 renal, -31.9% (active); in the assay on ACHN renal it was -48.5% (active); with CAKI-1 renal it was 20.2%; in the assay with A498 renal, -8.62% (active). For the same compound, the growth in the assay with CCRF-CEM leukemia is 72.2%; in the assay with MOLT-4 leukemia, 82.6%.

With `CCOC(=O)C1=C(c2ccccc2)N=C2SC=C(c3ccc(Cl)cc3)N2C1c1ccc(Br)cc1` (stereo not given), the growth with HCT-15 colon is 80.8%; in the assay with HT29 colon, 82.2%; in the assay on SNB-75 CNS, 81.7%; in the assay on SNB-19 CNS, 85.4%; in the assay with U251 CNS, 85.8%; in the assay on PC-3 prostate it was 40.6%. The growth was 67.7% in the assay with SK-MEL-5 melanoma; 67.7% with UACC-62 melanoma; 84.8% in the assay with LOX IMVI melanoma; 98.3% in the assay on SK-MEL-28 melanoma; 96.4% with SK-MEL-2 melanoma; 73.9% in the assay with EKVX NSCLC. For the same compound, the growth was 84.5% in the assay with SN12C renal; 73.2% in the assay with UO-31 renal; 103% in the assay on TK-10 renal; 87.3% in the assay with ACHN renal; 61.3% with CAKI-1 renal; 46.7% in the assay on A498 renal. Also, the growth in the assay on CCRF-CEM leukemia was 78.4%; in the assay with MOLT-4 leukemia it was 39%.

On to `CCOC(=O)C/C(=N\Nc1cc(=O)[nH]c2ccc(Br)cc12)C(=O)OCC`, for which the growth in the assay with HCT-15 colon was 99.3%; in the assay on HT29 colon, 107%; in the assay with SNB-75 CNS it was 88.2%; in the assay on SNB-19 CNS, 99.5%; in the assay on U251 CNS it was 108%; with PC-3 prostate, 87.4%. The growth was 95.1% in the assay with SK-MEL-5 melanoma; 90.6% in the assay on UACC-62 melanoma; 94.4% in the assay with LOX IMVI melanoma; 107% in the assay on SK-MEL-28 melanoma; 103% in the assay with SK-MEL-2 melanoma; 109% in the assay on EKVX NSCLC. In addition, the growth with SN12C renal was 100%; in the assay with UO-31 renal it was 71.4%; with TK-10 renal, 126%; with ACHN renal it was 95.7%; with CAKI-1 renal, 83.1%; with A498 renal it was 122%. Besides, the growth in the assay on CCRF-CEM leukemia is -36.7% (active); in the assay on MOLT-4 leukemia, -15.7% (active).

Turning to `COc1ccc(-c2cc(-c3cc(OC)c(OC)c(OC)c3)c(C#N)c(=O)n2CCCCC(=O)NO)cc1`, the growth in the assay with HCT-15 colon was 38.4%; in the assay with HT29 colon, 77.9%; in the assay with SNB-75 CNS, 25.5%; in the assay on SNB-19 CNS, 77.5%; with U251 CNS, 61.3%; in the assay on PC-3 prostate, 61%. For the same compound, the growth in the assay on SK-MEL-5 melanoma is 57.7%; in the assay with UACC-62 melanoma, 60.7%; in the assay with LOX IMVI melanoma, 9.19% (active); with SK-MEL-28 melanoma, 76.8%; in the assay with SK-MEL-2 melanoma, 87.2%; with EKVX NSCLC, 65.5%. For the same compound, the growth in the assay on SN12C renal was 66.5%; in the assay with UO-31 renal it was 37.8%; in the assay with TK-10 renal, 68.1%; in the assay on ACHN renal it was 56.1%; with CAKI-1 renal, 46.3%; in the assay with A498 renal, 76.7%. The growth with CCRF-CEM leukemia was 26.7%; in the assay on MOLT-4 leukemia, 27.2%.
